Bioassay records (PubChem BioAssay)
Pf Dd2 inh = Plasmodium falciparum Dd2 growth inhibition; hit rate 4.3% among 120,000; AID 1347417; Potency, µM (titrated, usually from 28.9 µM), for inactives: at the highest dose activity, negative = inhibition, hits mostly inhibitors; P. falciparum Dd2 growth, SYBR Green, 72 h; active means well fitted inhibition curve with a large enough effect;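 further: plate controls were DMSO vehicle for no effect and reference drug for full effect; nearly all actives have a fitted effect of over 65% in size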
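Infected erythrocytes (Dd2, 0.3% parasitemia, 2.5% hematocrit final) are added to compound in RPMI-1640/Albumax II medium, grown 72 h at 37C in low oxygen, then lysed with saponin/Triton-X containing SYBR Green and read by fluorescence.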
* marks the source's active call; other numbers are inactive results; i = inactive; [ ] = dose if it differs, or a comment. The entries come from a sample that favours hits as a whole. Potency means the concentration at half of the fitted maximal effect.

SMILES	Pf Dd2 inh
CCc1ccccc1Nc1nn2c(=O)c3ccc(C(=O)NCCCOC(C)C)cc3nc2s1	11µM*
Cc1cccc(-c2[nH]ncc2CN)c1	-12%
Cc1ccc(-c2nc(C(=O)NCc3ccccc3F)no2)cc1	16%
CCOc1ccc(NCc2cccn2-c2nnc(N3CCC(C(=O)NCc4cccc(OC)c4)CC3)s2)cc1	i
C1CC(COCCc2noc(C3CNC3)n2)CCO1	11µM*
Cc1cc(CN(C)C(=O)C2CCCN(C3CCN(Cc4ccncc4)CC3)C2)n[nH]1 (stereo not drawn)	-8%
CC(C)(C)c1ccc(CSC2=Nc3ccccc3C3=NC(CC(=O)NCc4cccs4)C(=O)N23)cc1 (stereo not drawn)	i
COc1cc(Cl)cc(CN2CCN(c3ncccc3C#N)CC2)c1OC	i
COc1cc(NC(=O)CC2=C3CCCCC3NC2=O)cc(OC)c1 (stereo not drawn)	-20%
O=c1ccc2cc(S(=O)(=O)N3CCC4(CCCNC4)C3)ccc2o1 (stereo not drawn)	-13%
COc1ccc(-c2cnc(NC(=O)Cc3ccccc3)c3c2CCO3)cn1	17%[44.1 µM]
Cc1cc(-c2nc3ncccc3o2)ccc1NC(=O)COc1cc(C)c(Cl)c(C)c1	4%
CC(C)CN1C(=O)COC[C@@H]1[C@H](O)c1ccc(NC(=O)CC(C)(C)C)cc1	-16%[44.1 µM]
CCC1CN(C(=O)N2CCC(C(=O)NCCc3ccc(OC)cc3OC)CC2)c2cc(C)ccc2O1 (stereo not drawn)	5.6µM*
Cn1ncc(N2CCC(NC(=O)CC3CCCCC3)CC2)cc1=O	27%
O=C(c1ccc(C(F)(F)F)cc1)N1CCC(c2nn(-c3ccccc3)c(=O)[nH]2)CC1	i
O=C1NCCCCCCN(S(=O)(=O)c2ccc3c(c2)OCCO3)[C@H]2CCCC[C@@H]12	i
CC(C)C[C@@H]1N[C@H](C(=O)O)Cc2cn(Cc3ccncc3)c3cccc1c23	-5%
O=C(Nc1cccc(Cl)c1F)N1CCC(Oc2ncccc2C(=O)N2CCOCC2)C1 (stereo not drawn)	12%
CCN(CC)c1ncccc1CNC(=O)c1coc2c1C(=O)CCC2	-22%
Cc1noc(C)c1-c1cc2cc(CO)oc2c(NCCN2CCOCC2)n1	i
NCc1ccccc1-c1ccc(OC(F)(F)F)cc1	11µM*
COc1ccc(OCC(=O)Nc2ccc(-c3nc4cc(Cl)ccc4o3)cc2)cc1	5%
CC(C)N(Cc1ccccc1)C(=O)CN1C(=O)CSc2ccc(S(=O)(=O)N3CCCC3)cc21	7.9µM*
Cc1cccc(OCCc2noc(C3CCCCN3S(C)(=O)=O)n2)c1 (stereo not drawn)	-18%
SMILES	Pf Dd2 inh
COCC1CN(C2CCC2)CC12CCN(C(=O)C1CC=CC1)CC2 (stereo not drawn)	i
O=C(c1ccc2c(c1)OCO2)N1CCC2(CC1)N=C(c1ccc(Cl)cc1)NO2	7.9µM*
Cc1cccc(C)c1-c1nnc2ccc(C(=O)NC3CC3)cn12	23%
COC(=O)c1c(-c2ccc(Cl)cc2)noc1N1CCN(c2ccc(F)cc2)CC1	-17%
O=C(NCCNc1cccnc1)C1CCC(=O)N(Cc2ccc(Cl)cc2)C1 (stereo not drawn)	-5%
CC(=O)N1CCN(c2ccnc(-c3nnc(C)n3C3CCCCC3)c2)CC1	-8%[44.1 µM]
CO[C@H]1[C@H](NC(=O)C2CCN(C(C)=O)CC2)c2ccccc2C12CCNCC2	-9%
O=C(O)CC1(CC(=O)N[C@H]2CO[C@H]3[C@@H]2OC[C@@H]3n2nnnc2Oc2cccc(N3CCOCC3)c2)CCCC1	2%
NC1CCc2nn(CC(=O)NCCc3nc4ccccc4[nH]3)c(=O)n2CC1 (stereo not drawn)	i
O=C(Cc1ccccc1)Nc1sc2c(c1C(=O)Nc1ccccc1Cl)CCC2	i
COCC1CN(C(C)=O)CC12CCN(S(=O)(=O)c1cn(C)cn1)CC2 (stereo not drawn)	i
CC(=O)N1Cc2ccccc2OC2(CCN(C(=O)c3ccnc(N)c3)CC2)C1	12%
CCCNC(=O)C(NC(=O)c1ccccc1C)C1CCN(C(=O)C2CCCC2)CC1 (stereo not drawn)	-17%
O=C(Nc1cccnc1)[C@@H]1C[C@@H](c2ccc(F)cc2)N(Cc2ccccc2)C1	7.1µM*
COc1cccc(NC(=O)Nc2cc(-c3cn4cccnc4n3)ccc2OC)c1	i
Cc1c(CC(=O)NCC2CC2)c2c(n1Cc1ccccc1F)CCCC2=O	-8%
CC(NC(=O)c1ccccc1)c1nc2ccccc2n1Cc1ccc(Cl)cc1 (stereo not drawn)	-15%
COc1ccc(CCNC(=O)C(=O)Nc2ccccc2F)cc1	i
O=C(NCC1CCCCC1)c1ccc2c(c1)N(S(=O)(=O)c1ccccc1)CC2	4.5µM*
CCOc1cc(=O)n2c(c1C(=O)Nc1cccc(Cl)c1C)CCCC2	24%
COc1cccc2ccc(-c3c(-c4ccccc4)ncn3CCNC(C)=O)nc12	-28%
O=C(N[C@@H]1CN(C(=O)Nc2ccc(OC(F)(F)F)cc2)CCC[C@H]1O)c1ccc(OCCN2CCOCC2)cc1	i
CN(C)S(=O)(=O)c1ccc2c(c1)N(CC(=O)N1CCC(C(N)=O)CC1)CCS2	28%
COc1cccc(-c2nnnn2[C@H]2CO[C@H]3[C@@H]2OC[C@@H]3NC(=S)Nc2ccc(F)cc2)c1	i
O[C@@H]1C[C@@H](c2nc(-c3ccc(OC(F)(F)F)cc3)no2)N(C2CCOCC2)C1	i
SMILES	Pf Dd2 inh
Cc1ccc(C(=O)N2CCC3(CC2)NC(=O)N(c2ccccc2)N3)cc1C	-3%
Cc1ccc(C(=O)Nc2nc3n(n2)C(c2ccccc2)C=C(c2ccccc2)N3)cc1 (stereo not drawn)	11µM*
CCc1nccc(CN2CCCC(CC3CC3)(C(=O)O)C2)n1 (stereo not drawn)	-8%
COc1cc2c(cc1OC)CN(C1CCCN(Cc3c(O)cccc3OC)C1)CC2 (stereo not drawn)	10µM*
CN1CCCCCCN(S(=O)(=O)c2cccc(F)c2)CCC1=O	-8%
O=C(Nc1ccc2nc(SCCOc3ccccc3)sc2c1)c1cccs1	3.2µM*
CS(=O)(=O)N1CCCC(c2nc(-c3cccnc3)no2)CCNC(=O)CC1 (stereo not drawn)	-12%
c1ccc(NCCn2cc(C3CCCNC3)nn2)cc1 (stereo not drawn)	-4%
Cc1ccc(NC(=O)c2cc(-c3ccc(Br)s3)nc3ccccc23)cc1F	-22%
CC(C)CN1C(=O)COC[C@@H]1[C@H](O)c1ccc(NC(=O)c2ccc3c(c2)OCO3)cc1	i
O=Cc1cccc(N2CCN(C(=O)c3ccc4c(c3)OCO4)CC2=O)c1	9%
COc1cccc(-c2ccccc2NC(=O)C2CCN(Cc3cc(OC)ccc3O)CC2)c1	2.2µM*
CNC(=O)[C@@H](Cc1ccccc1)N1CCC[C@H]1C(=O)N1CCCCC1	-24%[44.1 µM]
CCc1nc2c(c(-c3ccc(Cl)cc3)n1)CN(C(=O)Nc1ccccc1)CC2	11µM*
CNC(=O)N1CCCC(n2c(C)cnc2-c2ccncc2)C1 (stereo not drawn)	27%
CN(CC(=O)NCC1CCN(c2cnn(C)c(=O)c2)C1)C1CCNCC1 (stereo not drawn)	-1%
COc1ccccc1-c1nc(C(=O)N(C)C)n2ccncc12	3%
COC(=O)CNC(=O)C1CN(S(=O)(=O)c2cccnc2)CC12CCCCC2 (stereo not drawn)	-2%
CCOC(=O)N1CCc2c(sc3c2c(=O)n(CCc2ccccc2)c(=O)n3Cc2ccc(C)cc2C)C1	2.5µM*
